# Assay results taken from publication PMC7862700, “An all-to-all approach to the identification of sequence-specific readers for epigenetic DNA modifications on cytosine”.
# Experiments:
# Test in all cases: DAPPL (digital affinity profiling via proximity ligation, sequencing); 10 mM Tris-HCl pH 7.5, 50 mM NaCl, 1 mM DTT, 4% glycerol, room temperature, 30 min; GST-TFs on glutathione beads, 16-mer random dsDNA library, 0.1% formaldehyde crosslink after washing; high values mean tight binding
# Conditions in all cases: protein: recombinant; tags: N-terminal GST; dsDNA, one strand shown
# FLI1 = target: T1, FLI1 (Homo sapiens, UniProt Q01543 1-452)
# T1 sequence: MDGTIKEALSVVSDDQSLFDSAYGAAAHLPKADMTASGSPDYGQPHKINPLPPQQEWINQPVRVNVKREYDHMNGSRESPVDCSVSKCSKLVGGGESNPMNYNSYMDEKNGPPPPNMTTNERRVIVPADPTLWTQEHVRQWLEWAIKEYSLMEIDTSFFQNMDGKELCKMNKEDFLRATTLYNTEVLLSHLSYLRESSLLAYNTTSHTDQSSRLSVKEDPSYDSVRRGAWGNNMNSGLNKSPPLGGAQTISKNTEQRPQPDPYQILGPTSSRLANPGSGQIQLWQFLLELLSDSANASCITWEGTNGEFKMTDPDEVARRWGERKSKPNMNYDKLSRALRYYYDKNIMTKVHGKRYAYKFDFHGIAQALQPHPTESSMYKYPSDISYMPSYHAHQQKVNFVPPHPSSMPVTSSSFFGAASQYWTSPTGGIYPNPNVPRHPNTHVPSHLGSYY
# Procedure, shortened: (§1)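 Human transcription factors fused to GST were expressed in yeast, captured on glutathione beads, given DNA barcodes and pooled with a GST-only negative control. Pools were incubated with 200 nmole of a 16-mer random double-stranded DNA library in Tris/NaCl/DTT/glycerol buffer at room temperature for 30 min. They were then washed, crosslinked with 0.1% formaldehyde, proximity-ligated (BsaI/T4 ligase, 1 h, 37 °C), PCR-amplified and sequenced on an Illumina NextSeq500. Binding signal is each 6-mer's read frequency for a factor divided by its frequency for the GST control.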
# ELK1 = target: T2, ELK1 (Homo sapiens, UniProt P19419 1-428)
# T2 sequence: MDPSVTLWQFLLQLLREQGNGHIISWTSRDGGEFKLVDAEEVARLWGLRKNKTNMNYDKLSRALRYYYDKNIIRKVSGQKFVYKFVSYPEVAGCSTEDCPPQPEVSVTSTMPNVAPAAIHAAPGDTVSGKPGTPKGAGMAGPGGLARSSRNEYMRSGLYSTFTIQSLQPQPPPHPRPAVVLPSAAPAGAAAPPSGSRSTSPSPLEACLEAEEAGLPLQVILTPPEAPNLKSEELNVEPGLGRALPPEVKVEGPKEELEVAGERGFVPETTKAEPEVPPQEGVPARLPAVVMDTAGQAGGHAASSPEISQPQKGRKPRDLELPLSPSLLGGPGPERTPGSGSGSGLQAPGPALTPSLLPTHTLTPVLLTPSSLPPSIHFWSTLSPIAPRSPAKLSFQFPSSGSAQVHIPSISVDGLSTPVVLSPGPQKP
# Procedure, shortened: as §1
# GABPA = target: T3, GABPA (Homo sapiens, UniProt Q06546 1-454)
# T3 sequence: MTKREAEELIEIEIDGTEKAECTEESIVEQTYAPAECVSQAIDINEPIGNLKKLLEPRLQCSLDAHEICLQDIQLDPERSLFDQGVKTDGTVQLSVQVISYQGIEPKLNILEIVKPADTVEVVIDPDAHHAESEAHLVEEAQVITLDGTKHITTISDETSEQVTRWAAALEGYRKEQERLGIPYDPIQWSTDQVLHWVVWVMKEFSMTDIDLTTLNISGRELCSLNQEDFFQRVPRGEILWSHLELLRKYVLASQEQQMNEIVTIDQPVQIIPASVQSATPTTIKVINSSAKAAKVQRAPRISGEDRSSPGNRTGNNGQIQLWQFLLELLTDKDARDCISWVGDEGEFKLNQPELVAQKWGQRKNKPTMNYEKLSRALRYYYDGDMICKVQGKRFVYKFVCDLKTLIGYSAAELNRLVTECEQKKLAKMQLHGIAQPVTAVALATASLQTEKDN
# Procedure, shortened: as §1
# ERG = target: T4, ERG (Homo sapiens, UniProt P11308 1-479)
# T4 sequence: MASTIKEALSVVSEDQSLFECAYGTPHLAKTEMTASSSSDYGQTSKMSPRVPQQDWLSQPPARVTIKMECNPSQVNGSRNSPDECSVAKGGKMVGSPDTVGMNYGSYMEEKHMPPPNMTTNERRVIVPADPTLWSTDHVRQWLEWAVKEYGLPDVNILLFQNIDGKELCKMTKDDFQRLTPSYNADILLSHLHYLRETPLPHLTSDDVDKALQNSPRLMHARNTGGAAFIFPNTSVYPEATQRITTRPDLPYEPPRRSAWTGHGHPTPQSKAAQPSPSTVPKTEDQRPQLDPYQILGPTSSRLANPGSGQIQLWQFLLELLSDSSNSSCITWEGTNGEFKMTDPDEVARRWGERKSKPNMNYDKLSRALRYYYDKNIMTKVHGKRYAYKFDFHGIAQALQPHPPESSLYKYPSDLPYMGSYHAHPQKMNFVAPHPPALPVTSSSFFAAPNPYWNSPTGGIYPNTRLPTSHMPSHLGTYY
# Procedure, shortened: as §1
# ELF1 = ELF1 (Homo sapiens, UniProt P32519 1-619)
# Sequence of ELF1 (P32519 whole entry): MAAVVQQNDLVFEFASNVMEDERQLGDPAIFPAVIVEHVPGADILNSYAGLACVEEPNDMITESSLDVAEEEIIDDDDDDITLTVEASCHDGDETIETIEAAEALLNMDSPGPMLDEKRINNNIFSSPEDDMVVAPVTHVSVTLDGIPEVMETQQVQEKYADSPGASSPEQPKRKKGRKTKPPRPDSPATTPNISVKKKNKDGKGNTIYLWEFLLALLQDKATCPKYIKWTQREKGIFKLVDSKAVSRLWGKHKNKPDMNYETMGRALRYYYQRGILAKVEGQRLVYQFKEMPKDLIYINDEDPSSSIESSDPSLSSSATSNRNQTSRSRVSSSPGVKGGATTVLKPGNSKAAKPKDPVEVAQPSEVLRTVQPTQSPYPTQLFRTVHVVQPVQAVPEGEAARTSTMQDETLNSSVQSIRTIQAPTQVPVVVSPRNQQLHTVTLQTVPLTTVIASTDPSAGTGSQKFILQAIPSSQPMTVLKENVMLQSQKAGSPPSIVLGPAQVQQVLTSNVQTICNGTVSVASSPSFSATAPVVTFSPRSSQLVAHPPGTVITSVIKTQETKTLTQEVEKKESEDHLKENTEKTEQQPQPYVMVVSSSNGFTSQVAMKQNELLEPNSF
# Procedure, shortened: as §1
# EHF = target: T5, EHF (Homo sapiens, UniProt Q9NZC4 1-300)
# T5 sequence: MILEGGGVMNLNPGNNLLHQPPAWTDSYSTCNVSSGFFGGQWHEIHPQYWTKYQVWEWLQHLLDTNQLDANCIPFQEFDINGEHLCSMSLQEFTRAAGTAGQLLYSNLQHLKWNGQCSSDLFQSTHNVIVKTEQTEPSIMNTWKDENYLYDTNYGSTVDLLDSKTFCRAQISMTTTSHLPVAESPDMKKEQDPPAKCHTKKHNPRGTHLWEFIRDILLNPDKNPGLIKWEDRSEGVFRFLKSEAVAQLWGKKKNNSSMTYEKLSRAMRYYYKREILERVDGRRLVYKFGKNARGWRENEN
# Procedure, shortened: as §1
# SPI1 = SPI1 (Homo sapiens, UniProt P17947 1-270)
# Procedure, shortened: as §1
# SPIB = SPIB (Homo sapiens, UniProt Q01892 1-262)
# Sequence of SPIB (Q01892 whole entry): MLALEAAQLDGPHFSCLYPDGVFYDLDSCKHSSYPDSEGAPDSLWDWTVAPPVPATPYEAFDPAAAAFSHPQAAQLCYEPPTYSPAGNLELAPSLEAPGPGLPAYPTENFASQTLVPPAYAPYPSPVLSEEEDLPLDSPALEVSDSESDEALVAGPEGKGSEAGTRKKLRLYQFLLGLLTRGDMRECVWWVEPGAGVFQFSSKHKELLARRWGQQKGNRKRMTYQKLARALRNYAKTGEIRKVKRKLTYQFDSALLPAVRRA
# Procedure, shortened: as §1
# ELK3 = target: T6, ELK3 (Homo sapiens, UniProt P41970 1-407)
# T6 sequence: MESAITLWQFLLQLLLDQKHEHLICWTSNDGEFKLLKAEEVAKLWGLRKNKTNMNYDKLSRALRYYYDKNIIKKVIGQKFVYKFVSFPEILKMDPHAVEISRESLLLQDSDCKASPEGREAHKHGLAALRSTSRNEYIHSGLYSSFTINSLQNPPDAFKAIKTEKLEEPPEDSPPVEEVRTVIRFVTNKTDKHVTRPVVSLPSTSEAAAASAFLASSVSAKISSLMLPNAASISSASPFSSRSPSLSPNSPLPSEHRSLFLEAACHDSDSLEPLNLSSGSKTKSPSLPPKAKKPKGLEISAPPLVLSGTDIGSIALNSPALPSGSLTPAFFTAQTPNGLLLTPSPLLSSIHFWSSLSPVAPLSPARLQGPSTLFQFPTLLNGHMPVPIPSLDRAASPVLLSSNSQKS
# Procedure, shortened: as §1
sequence,measurement,setting,value
TATAAA,binding signal,FLI1,"1.17 fold enrichment (6-mer frequency, TF over GST control)"
same,binding signal,ELK1,"1.29 fold enrichment (6-mer frequency, TF over GST control)"
same,binding signal,GABPA,"1.21 fold enrichment (6-mer frequency, TF over GST control)"
same,binding signal,ERG,"1.18 fold enrichment (6-mer frequency, TF over GST control)"
same,binding signal,ELF1,"1.21 fold enrichment (6-mer frequency, TF over GST control)"
same,binding signal,EHF,"1.28 fold enrichment (6-mer frequency, TF over GST control)"
same,binding signal,SPI1,"1.26 fold enrichment (6-mer frequency, TF over GST control)"
same,binding signal,SPIB,"1.3 fold enrichment (6-mer frequency, TF over GST control)"
same,binding signal,ELK3,"1.26 fold enrichment (6-mer frequency, TF over GST control)"
